Experimental data taken from PubChem BioAssay (NCI).
About 83,000 compounds went through this panel and 20% of them were active in at least one assay; those are over-represented in the sample as a whole.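 Cell lines were cultured in 96-well plates, exposed to a single compound concentration, and assessed for percent growth 48 hours later.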 A number with no mark means an inactive call. Activity calls are given as the source filed them. Rule for the calls: active = growth percent below 10; inactive = the rest.

Assays:
Assay in all cases: NCI-60 one-dose screen, 48 h (100 = growth as untreated, 0 = no growth, -100 = all killed)
Conditions in all cases: 10 µM
[1] = test system: T-47D breast
[2] = test system: BT-549 breast
[3] = test system: MDA-MB-435 melanoma
[4] = test system: SW-620 colon
[5] = test system: MCF7 breast
[6] = test system: HCT-116 colon
[7] = test system: HCC-2998 colon
[8] = test system: KM12 colon
[9] = test system: MDA-MB-468 breast

Row | SMILES | growth [1] | growth [2] | growth [3] | growth [4] | growth [5] | growth [6] | growth [7] | growth [8] | growth [9]
1 | COc1ccc(CN2[C@@H](C(=O)NCc3ccc(C(=O)NO)cc3)Cc3c([nH]c4ccccc34)[C@@H]2C)cc1 | 13.9% | 43.6% | -36.4% (active) | -31.3% (active) | 15.8% | 9.97% (active) | 14.6% | 20.4% | 7.58% (active)
2 | CC(=O)Nc1ccc(-c2cn(-c3cccc(C(=O)Nc4cccc(OC(F)(F)F)c4)c3)nn2)cn1 | 93.2% | 96.7% | 61.4% | 90.1% | 70.1% | 88.6% | 110% | 30.1% | 86.7%
3 | N#Cc1c(-c2ccc(F)cc2)nc(SCc2ccc([N+](=O)[O-])cc2)nc1N1CCOCC1 | 55.5% | 58.5% | 84% | 80.5% | 58.5% | 64.4% | 90.7% | 84.9% | 50.6%
4 | CN1CCN(c2ccc(Nc3nc(N4CCN(S(=O)(=O)c5ccc(F)cc5)CC4)c4sccc4n3)cc2)CC1 | -62.7% (active) | 65.2% | -100% (active) | -63.8% (active) | -77.6% (active) | -51.1% (active) | -90.7% (active) | -74.8% (active) | -96.7% (active)
5 | CN1CCN(c2ccc(C(=O)/C=C/c3ccc(OC(F)F)cc3)cc2)CC1 | 55% | 19.2% | -37.3% (active) | -32.8% (active) | -71.7% (active) | -62.5% (active) | -48.9% (active) | 6.74% (active) | -60.7% (active)
6 | CC(=O)NS(=O)(=O)c1ccc(NC(=O)CSC2=NC(c3ccccc3)C(C(C)=O)=C(C)N2)cc1 (configuration not stated) | 99.7% | 116% | 104% | 106% | 95.2% | 102% | 108% | 104% | 110%
7 | CC1(C)CC[C@]2(C(=O)NCCCNCCCCNCCCN)CC[C@]3(C)C(=CC[C@@H]4[C@@]5(C)Cc6c([nH]c7ccccc67)C(C)(C)[C@@H]5CC[C@]43C)[C@H]2C1 | 78.7% | 109% | 106% | 113% | 62.9% | 65.3% | 96.5% | 96.4% | 75.3%
8 | CN1CCN(Cc2ccc(NC(=O)c3cncc(C#Cc4cnc5ccc(N[C@@H]6CCOC6)nn45)c3)cc2C(F)(F)F)CC1 | -63.2% (active) | -71.3% (active) | -87.6% (active) | -41.9% (active) | -88.1% (active) | -63.9% (active) | -99.7% (active) | -90.7% (active) | -96.2% (active)
9 | Cc1cccc(-c2nc(Nc3ccccc3C(=O)O)c3ccccc3n2)c1 | 26.8% | -0.675% (active) | 44.6% | 35.5% | 24% | 22.7% | 27.1% | 30% | -15.1% (active)
10 | COc1cc2oc(-c3cccc(C(=O)Nc4ccc(Cl)cc4)c3)cc(=O)c2c(OCCNC(=O)CNC(=O)OC(C)(C)C)c1OC | 59% | 51.2% | 66.7% | 110% | 42% | 41.6% | 102% | 48.6% | 67.4%
11 | COc1cc(/C=C/C(=O)c2ccc(C(F)(F)F)cc2)ccc1Oc1nc(Nc2ccc(F)cc2)nc(N(C)C)n1 | 44.6% | 90.9% | 80.1% | 50.2% | 30.8% | 7.06% (active) | 97.9% | 87.8% | 66.4%
12 | Nc1nc(Nc2ccccc2)nn1Cc1c(Cl)cccc1Cl | 15% | 23.6% | 48.4% | 56.3% | 16% | 22.4% | 15.2% | 13% | 5.3% (active)
13 | C=C(C)[C@@H]1CC[C@]2(C)[C@H](CC=C3[C@@H]4CC(C)(C)CC[C@]4(C(=O)N4CCOCC4)CC[C@]32C)[C@@]1(C)CCCN | -88.1% (active) | -85.3% (active) | -99.5% (active) | -65.1% (active) | -70.7% (active) | -54.2% (active) | -81.1% (active) | -82.3% (active) | -96% (active)
14 | OCc1[nH]nc2cc(Nc3ncc4ccc(Br)c(OC5CCC(O)CC5)c4n3)ccc12 (configuration not stated) | 2.7% (active) | -42.5% (active) | -15.7% (active) | -18.6% (active) | -74.7% (active) | 6.59% (active) | -49% (active) | 2.85% (active) | -87.8% (active)
15 | Cn1cc(-c2cc(N)n3nc(-c4c[nH]c5ccc(Br)cc45)cc3n2)c2cccnc21 | -75.7% (active) | -83.7% (active) | -77.7% (active) | -78.6% (active) | -78.5% (active) | -87.9% (active) | -97.8% (active) | -78.3% (active) | -92.1% (active)
16 | O=C(CSc1nnc(-c2c[nH]c3ccccc23)n1-c1ccccc1)c1ccc(Br)cc1 | 22% | 65.2% | 40.9% | 79.8% | 53.4% | 54.3% | 31.7% | 34.6% | 22%
17 | CC(=C(c1ccc(OCCN2CCCCCC2)cc1)c1ccc(OCCN2CCCCCC2)cc1)c1ccc(Cl)cc1 | -58.8% (active) | -65.5% (active) | -100% (active) | -61.1% (active) | -79.6% (active) | -61.9% (active) | -97.8% (active) | -73% (active) | -91.6% (active)
18 | COc1cccc(/C=C2\N=C(C)N(CCc3ccc(S(N)(=O)=O)cc3)C2=O)c1 | 97.3% | 100% | 114% | 105% | 95.2% | 97.8% | 117% | 104% | 113%
19 | Cn1cc(-c2cc(N)n3nc(-c4c[nH]c5ccc(Br)cc45)cc3n2)c2cc(Br)cnc21 | -74.7% (active) | -75.4% (active) | -46.3% (active) | -71.2% (active) | -79.5% (active) | -69.6% (active) | -98.1% (active) | -73.1% (active) | -98.3% (active)
20 | O/N=C(\CSc1nnc(-c2c[nH]c3ccccc23)n1-c1ccccc1)c1ccc(Br)cc1 | 5.96% (active) | -72.7% (active) | -100% (active) | -86.3% (active) | -42.5% (active) | -36.3% (active) | -66.5% (active) | 2.11% (active) | -94.5% (active)
21 | Cc1ccc(NCC(=O)Nn2c(COc3ccccc3)nc3ccccc3c2=O)cc1 | 82.6% | 97.6% | 92.6% | 95.1% | 82% | 85.1% | 95.7% | 100% | 80.1%
22 | COc1ccc(-c2nc(Nc3ccccc3S(N)(=O)=O)c3ccccc3n2)cc1 | 35.7% | 85.8% | 34.1% | 8.47% (active) | 9.02% (active) | -42.9% (active) | 12% | 6.25% (active) | -13.4% (active)
23 | N#Cc1c(-c2ccc(F)cc2)nc(SCc2ccc(F)cc2)nc1N1CCOCC1 | 73.2% | 64.3% | 93.5% | 85.5% | 63.7% | 66% | 87.4% | 87.2% | 62.1%
24 | COc1ccc2[nH]cc(/C=N/Nc3cccc(Cl)n3)c2c1 | 31.5% | 12.1% | 44.7% | 79.7% | 31.9% | 37.3% | 39.7% | 21.3% | -13.2% (active)
25 | CN1CCc2c(sc3ncnc(N/N=C/c4cn(-c5ccccc5)nc4-c4ccc(Br)cc4)c23)C1 | 74.2% | 83.4% | 66.1% | 11% | -3.07% (active) | 1.25% (active) | 27.1% | 44.9% | 16.8%
26 | O=C(c1ccc([N+](=O)[O-])c([N+](=O)[O-])c1O)n1[nH]c(=O)c2ccccc2c1=O | 49.8% | 51.2% | 53.7% | 35.7% | 30.5% | 30.1% | 106% | 72.3% | 0.114% (active)
27 | COc1ccc2nc(Nc3cccc(NC(=O)c4ccc(CN5CCN(C)CC5)c(C(F)(F)F)c4)c3)ccc2c1 | -25.9% (active) | -45.8% (active) | -96% (active) | -89.7% (active) | -97.1% (active) | -15.3% (active) | -99.4% (active) | -68.1% (active) | -97.1% (active)
28 | O=C(c1ccc(Cl)cc1)C1[C@H](c2ccc(Br)cc2)[C@@H](c2ccccc2)NC12C(=O)Nc1ccc(Cl)cc12 (some centres not stated) | 8.01% (active) | -57.1% (active) | -84.9% (active) | -76.4% (active) | -39.7% (active) | 5.1% (active) | -94.9% (active) | -26.6% (active) | -90% (active)
